Test results taken from PubChem BioAssay AID1159580 (chemical genetic matrix, 2015).
Hit rate of the full screen: of about 5,500 compounds, about 2,000 (36%) were called active. Not shown: some 18% with an inconclusive outcome. Rule as the data show it: active = normalized growth mostly below about 0.91 (no sharp cut-off); inconclusive = no clear call, values can overlap the other calls; inactive = mostly above about 0.92. The list shows a part of the results.

Assay: chemical genetic growth profiling, strain panel (AID 1159580);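 also: tested at 20 µM; growth read once vehicle control cultures reached saturation at 30 °C; 1 = growth at the plate median or of vehicle wells; lower values mean less growth of the strain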
Conditions: S. cerevisiae deletion strains, growth OD

Measured: normalized growth

O=C(O)CC[C@@H](NC(=O)c1ccccc1C(=O)O)C(=O)O
inactive: locus YAL013W, strain DEP1, active compounds read low 1.02 | locus YAL040C, strain CLN3, active compounds read low 0.995 | locus YCL061C, strain MRC1 (second series), active compounds read low 1.01 | locus YDR363W, strain ESC2, active compounds read low 1.01 | locus YER002W, strain NOP16, active compounds read low 1.03 | locus YGR229C, strain SMI1, active compounds read low 1.03 | locus YJR075W, strain HOC1, active compounds read low 1.01 | locus YMR307W, strain GAS1, active compounds read low 1 | locus YNL175C, strain NOP13, active compounds read low 1 | locus YNL197C, strain WHI3, active compounds read low 1.01 | locus YNL224C, strain SQS1, active compounds read low 1.01 | locus YNL322C, strain KRE1, active compounds read low 1 | locus YOR083W, strain WHI5 (second series), active compounds read low 1.02 | locus YPL241C, strain CIN2, active compounds read low 1.01
